The campaign covered roughly 53,000 sequences. About 3,700 (7%) were called active.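 Rule for the calls: active = gene knockdowns whose robust z-score for IL-1 alpha signal is at least 2 or at most -2, so actives lie on both sides; inactive = the rest.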 The full list was thinned out, with actives kept by preference.

This assay in a line: Components of the Cytosolic LPS Sensing Pathway: Gene Identification via Genome-wide siRNA Screen.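 Note: robust z of the log signal after scaling to non-targeting control siRNA wells of the plate.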 As to conditions: RAW264.7 macrophages, IL-1a HTRF, actives lie on both sides, screened at 100 nM (by protocol), cells primed 5 h with Pam3CSK4 first. Put shortly:
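Mouse macrophage line RAW264.7 is transfected with siRNA (100 nM final), grown 48h, primed with TLR ligand Pam3CSK4 5 h and given intracellular LipidA 24 h. IL-1a in supernatant is read by HTRF and viability by luminescence.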
In general terms: TR-FRET usually uses a lanthanide donor and a delayed reading to cut background.
As for GGCCGGAGCUUACGAUUUUTT against Camk2d, the z-score was 0.309 (inactive).
In the case of GGUUGAAGAGCAUGAGAGCTT against A330041J22Rik, the z-score was 1.01 (inactive).
The same measure for GGACACAAGUUUUCAGAUCTT against Elmod2: 3.02 (active); for GGGACGACUCUUUCUUAUGTT against Olfr1264: 0.822 (inactive); for GUGUCUCUGUACUUAUUAUTT against Olfr483: 0.69 (inactive).
The result for GGUCAUCCGAUGCUUUGUATT against 4930515G01Rik reads -0.513 (inactive).
The result for GGGACGGAGAAAAGCUUUUTT against Olfr419 reads 3.92 (active); that for CCAUUAUGGGAGGAAGAUUTT against Clvs2, 0.969 (inactive).
For AGGACUAGGGAUCCUAAUUTT against Ubl5, the z-score was -0.74 (inactive).
For “GGAUCCUGUCCACAAGCACTT against Astn1”, the z-score is 0.519 (inactive).
The same measure for GGAAACCUUUACCAUAAACTT against Epdr1: -2.35 (active); for GGAAGAAGUAGCUAAAAACTT against Entpd4: 0.488 (inactive); for GCAUACCUAUUCACGUACGTT against Slc7a4: -0.475 (inactive).
The same measure for CGGAUACCGUAGUUUGGUGTT against Lipe: 1.51 (inactive); for GCGUGUAGGAAUAAUACCUTT against Psmc6: -2.66 (active).
Turning to GGUUUCACAUUCAUCAACUTT against Ccdc14, the z-score is -1.02 (inactive).
The result for CGAAUCCUUAGUUGAAGAATT against Fastkd1 reads 1.18 (inactive).
The result for ACUAGACUGAACUACCUGATT against Aim2 reads 0.137 (inactive); that for GGACUGUACAGUGGCAUUATT against Cd70, -1.69 (inactive); that for CCUGCUAUACAUUGAACCCTT against Lhcgr, 2.52 (active).
The result for GAGCCAUAUACCUCGUCCUTT against Mier2 reads -0.531 (inactive).
Consider GCAACAAGUGUUGGACUCATT against Tob2, for which the z-score is -2.04 (active).
With GGAUAAUACAUCCCAAAACTT against Prkar2b, the z-score was -0.607 (inactive).
The result for CGACGAAUGUCCUGAACAUTT against Tmem106a reads -0.193 (inactive).
Regarding GGAAAAUUGAUAGCAAGCUTT against Fbxw15, the z-score is 1.9 (inactive).
In the case of GGUGAUCAGCAUGGUGGGUTT against Pold1, the z-score is 0.208 (inactive).
The same measure for “GGCACUCAGAAAUAUUCAGTT against Nap1l3”: 3.84 (active).
In the case of CGACCCUACAGAGGACAUUTT against Pik3r6, the z-score is 0.135 (inactive).
The result for GCAUACAAUCAUGUAAGAGTT against Adprh reads 0.0994 (inactive); that for GGAUUUUUAUGAUAGUGACTT against Slc4a1ap, -0.747 (inactive).
The same measure for GGUGACUUGCUUUAGAAAATT against Tnfaip8l1: 0.184 (inactive); for GGAGUUUCCAUCACGAAGATT against Bmp4: 0.574 (inactive); for CGAUGUUGAGGGAUUAUCUTT against Tstd2: -2.25 (active).
The result for GGAUUUUCACAUUGCAUCUTT against Dmrtc1a reads 1.49 (inactive); that for CGACUUCGCCUUAUGAGAUTT against Tst, -1.19 (inactive); that for GGCUGAAAAAUGCUUGAUUTT against Dhdds, -1.14 (inactive).
As for GGUUCUGGAAAGUUCUCUGTT against Sorcs2, the z-score was -0.0101 (inactive).
As to GGAGAGUGCUGAUGUUCUGTT against Rhox6, the z-score is 2.26 (active).
With GGGCUUUGGAUGAACUGCATT against Cldn17, the z-score was -0.0702 (inactive).
The result for GAAGCUAGAAGAGAUUAAATT against Cep41 reads 0.821 (inactive).
The same measure for GGAAUUCCAAGUCAUUAUUTT against B230340J04Rik: 0.664 (inactive); for CCUCUACAUCAGAGUAUGATT against Defb21: 2.22 (active); for GGGAUUGGUUAUUUUACAUTT against Trmt12: -0.578 (inactive).
On to GCCGAUCCAUUUUUGGCUCTT against Mlxip, for which the z-score is 0.86 (inactive).
The result for GGUUGUGAAUGUAAGUGAGTT against Entpd1 reads -0.787 (inactive); that for GCGACCAUUUCGUUUUAGUTT against Frat1, 1.07 (inactive); that for GCCUUUGUGAGGAUUAAACTT against Fam83f, -0.000611 (inactive).
The same measure for GGAGUUUCGCAUGAGCCUGTT against Shroom1: -0.0803 (inactive).
For the sequence CCUCCAGAGUAUUGUCUAGTT against Ppfia3, the z-score was 1.26 (inactive).
As for GGGCACACCCAUGAAGACATT against Hnf1a, the z-score is 4.58 (active).
The same measure for CCGCAUUUCAGACAUAGGCTT against Olfr248: -0.729 (inactive); for GGAGUUUUGAAUAAACCAATT against Tmc7: -0.2 (inactive); for GGUUUCCUUUUUGUUCAUUTT against Dlg3: 0.566 (inactive).
The same measure for GGCACUUAAGUAUUCUUCATT against Wac: -0.412 (inactive); for GGAAAAGCAUUUUCAACGUTT against Lhfpl2: -1.41 (inactive).
With GGAGACCCUGGUGAGAAGATT against Emid1, the z-score was 0.26 (inactive).
The result for GGGAAGUGACCAUCAAGAATT against Slc8a3 reads 2.56 (active); that for GGAGUGAUGUCUUCACUGATT against Snx31, -1.12 (inactive).
The result for “GGUUUAACUUUAAUGAUGGTT against Cacna1e” reads -1.39 (inactive); that for GCUAUUGACAUAAUGAGGCTT against Nfe2l3, -1.41 (inactive).
The result for GGCCCGAAACAAGAAAUCCTT against Ikbke reads 0.957 (inactive); that for GGCUGAUGGAAGAAUAUGATT against Actn2, -2.2 (active); that for GGACCAGCUUUUCAACAUUTT against F8, 0.141 (inactive).
Consider GCCAAGAGCACAUCUGCUATT against Suco, for which the z-score is -1.65 (inactive).
The same measure for GGUUUUGUCCAGAAGAAUATT against Kl: -0.574 (inactive); for GGACCAGAAACGCAUGCUUTT against Maml3: -0.762 (inactive); for GCCUAAGAAAUUAGUGAAUTT against Rflna: 0.204 (inactive).
The result for CGGUGAUCGUCAUUUUAUUTT against Ap4m1 reads 2.47 (active).
On to GCCAUAAGAUGCUACAGUGTT against Tubb6, for which the z-score was 1.53 (inactive).
The result for CCUUGUAGUAAUAGGGAUGTT against Olfr116 reads 0.681 (inactive).
The same measure for CCAGAUGGAAAGCGAAAAATT against Thra: -0.27 (inactive); for CCAGGAACAGCUAUCGGAUTT against Homer2: -0.271 (inactive); for CCUUUUCCAUGCCUACUCCTT against Bag3: 0.339 (inactive).
The result for “GCCAAGAAUAGCAUUACUGTT against Abraxas1” reads -2.45 (active); that for GGCCGUGUUAAGGAAUCUGTT against Cidea, 0.653 (inactive).
For the sequence AAUGCUCAGAAAGAAUAACTT against Sprr2e, the z-score was -0.31 (inactive).
The same measure for GACAAGCAAUAAAGAAAGATT against Lce1l: -1.45 (inactive); for GCCUUCCAGUCAGUGAAAUTT against Foxn1: -0.174 (inactive); for GGCCUAAACACGGUUUUCATT against Ppm1n: 3.72 (active).
The result for GGUGGAACUCGUCAAUAGCTT against Vat1 reads 0.269 (inactive); that for CGAUGGUGAUUCCCAUGUUTT against Olfr996, 0.529 (inactive).
The result for GGCAAAAAGGGAUGUUACCTT against Map1lc3b reads -0.221 (inactive); that for GGGCUUGUAUCUACCAUGGTT against Strbp, 2.18 (active).
Regarding GCCUACAUUCACUCACUCCTT against Olfr1061, the z-score is -0.016 (inactive).
The same measure for GGUAACGGGACCAACACUUTT against Otop3: 1.26 (inactive).
The result for GCUCUACAGUAGAACAAACTT against Efcab5 reads 1.18 (inactive); that for GGGAUGUAUUUCAACAACUTT against Wwox, 0.0276 (inactive); that for GGGAUUCCAGACAUGGGAATT against Alg9, -0.191 (inactive).
As to GGUAACCUGAUGGCUGAAATT against Zfp692, the z-score is 2.79 (active).
The result for GCUCGUGGCAUGUCUCUAUTT against Doc2g reads 0.379 (inactive); that for GGGUUUGAUCAACAGAGCCTT against Id1, -0.64 (inactive); that for GGAUCCAAGGCAAAGAUGUTT against Fto, 1.73 (inactive).
The result for GGAAGAAGGUACAUUUCAGTT against Ankrd42 reads 0.362 (inactive); that for GGUCAGUGACAUUAUCAAUTT against Vmn1r237, 1.84 (inactive).
The result for GGCUCAGUGAGUUUCAGAATT against Snx25 reads 3.66 (active); that for GGAACUCAAAUUGAAAAGGTT against Manea, -0.135 (inactive).
As to CCUUUAUUUCUGUGAAUCUTT against Olfr1467, the z-score was 0.631 (inactive).
The result for GCUAUUCAAUCUGAGGAAATT against Olfr1278 reads 0.246 (inactive); that for GCUGUUUCCCAGAGAAGAATT against Defb2, -0.814 (inactive).
The result for GCACGACACUCUGUGCAUCTT against Kyat3 reads 0.6 (inactive).
The same measure for GGUUCUCCAUACUUAUGCCTT against Prex1: 2.97 (active); for GGACAGACUGAUUAAGAAATT against Paqr8: -0.569 (inactive); for GCAAAACCCAACAACUCUGTT against Lig3: 1.05 (inactive).
Take GCUAUGUAAGACAUUUAACTT against Ccdc162: the z-score is 1.6 (inactive).
GGAACAAGAGAGGACAAGUTT against Papss2: the z-score is 0.555 (inactive).
The same measure for GGUAUCUUCUCUUGGAAAATT against Tex12: -0.533 (inactive).
The result for “GGGAGUUGUAGUAUUAGUATT against Zfp94” reads -1.19 (inactive); that for GCUAAUACUGAAAUCGAUGTT against Ccdc73, 1.02 (inactive).

The values above are taken from PubChem BioAssay AID1508600 (Functional Genomics Laboratory (NCATS/FGL), 2020).
